# Hits are enriched below; roughly 12% of the tested compounds scored in any of these assays.
# ALDH1A1 inh – ALDH1A1 (human) enzyme inhibition. Potency, µM (doses to about 75.3 µM), inactives show at the top dose activity, negative = inhibition, usual class: inhibitors. 220,000 tested, 7.3% active. P00352. Purified ALDH1A1, NADH fluorescence, propionaldehyde substrate; active = well fitted inhibition curve with a large enough effect, not every such curve was filed as active; inconclusive = small, poorly fitted or top-dose-only effect, or another doubt; inactive = no such curve, though single readings can be large or run the other way;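 note: plate controls were no enzyme wells and a reference inhibitor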
# Target sequence (P00352 whole entry, looked up): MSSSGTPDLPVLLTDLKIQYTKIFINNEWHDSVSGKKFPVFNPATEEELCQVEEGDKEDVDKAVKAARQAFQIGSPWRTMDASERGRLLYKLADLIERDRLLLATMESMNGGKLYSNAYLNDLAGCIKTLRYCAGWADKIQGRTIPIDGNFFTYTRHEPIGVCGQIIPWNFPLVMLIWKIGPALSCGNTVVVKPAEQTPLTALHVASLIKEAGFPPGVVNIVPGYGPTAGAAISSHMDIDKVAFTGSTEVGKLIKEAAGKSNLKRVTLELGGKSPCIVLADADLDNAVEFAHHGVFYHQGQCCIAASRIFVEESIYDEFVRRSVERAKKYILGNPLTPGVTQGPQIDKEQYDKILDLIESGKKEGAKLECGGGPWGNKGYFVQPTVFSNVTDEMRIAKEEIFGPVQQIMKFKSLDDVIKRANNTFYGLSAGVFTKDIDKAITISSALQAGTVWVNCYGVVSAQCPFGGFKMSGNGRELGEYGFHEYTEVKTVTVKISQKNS
# PLK1 PBD inh – blocks phosphopeptide binding to human PLK1 polo-box domain; Plk1 PBD binding of FITC phosphopeptide, fluorescence polarization; AID 720504; 360,000 tested, 2.8% active; P53350; Potency, µM, for the others: max response, negative = inhibition, hits mostly inhibitors; note: series mostly up to about 57 µM; nearly all actives have a fitted effect of over 65% in size
# RORg inh – inhibitors of mouse ROR gamma transcriptional activity | P51450 | Drosophila S2 Gal4-RORgamma UAS-luciferase reporter, 20 h | Potency, µM (doses to about 53.6 µM), for the others: at the top dose activity change, negative = inhibition, actives largely listed as inhibitors | 310,000 tested, 5.4% active | AID 2551; note: nearly all actives have a fitted effect of over 60% in size
#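 Luminescence from a UAS-regulated Photinus luciferase reporter in stably transfected Drosophila Schneider cells is measured; decreased signal marks ROR gamma inhibition. Fusion expression is induced by 700 uM copper sulfate for 20 hr.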
# Gal4-VP16 FLuc – counter-screen for ROR gamma inhibitors: Gal4-VP16 reporter; Potency, µM (series often up to 53.6 µM), for the others: at the highest dose activity, negative = inhibition, usual class: inhibitors; 310,000 tested, 3.5% active; AID 2546; Drosophila S2 Gal4-VP16 UAS-luciferase, luminescence, 20 h;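 note: Gal4-VP16 expression switched on by copper sulfate through the metallothionein promoter; nearly all actives have a fitted effect of over 50% in size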
# Sfp inh – inhibitors of Bacillus subtilis Sfp phosphopantetheinyl transferase. Biochemical Sfp PPTase activity, qHTS. 310,000 tested, 3.5% active. Q9F4F7. Potency, µM, for inactives: largest response in the series, negative = inhibition, usual class: inhibitors;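 note: the enzyme is Sfp with the accession as filed and its product quenches rhodamine fluorescence; 0% = enzyme reaction without inhibitor and -100% = no enzyme wells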
#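 Step 1, compound plus 15 nM Sfp-PPTase, 15 min, room temperature. Step 2, add rhodamine-CoA (5 uM) and BHQ-2-YbbR (12.5 uM). Step 3, read 525/598 nm fluorescence at 0 and 30 min.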
# * hit, by the source's call; ? = inconclusive; . = no result given; [ ] = remark or other dose. Unless noted, calls come from the whole dose curve; as a rule, active = well fitted curve in the direction sought with a large enough effect; inconclusive = small, poorly fitted or top-dose-only effect, or another doubt; inactive = no such curve, though single readings can be large; an effect the other way counts as inactive or inconclusive. Unless noted, % is set by controls: 0 for no effect and ±100 for the full control effect; potency is the fitted concentration of half-maximal effect.
SMILES,ALDH1A1 inh,PLK1 PBD inh,RORg inh,Gal4-VP16 FLuc,Sfp inh
CN(C)CCCn1cc(C2=C(c3c[nH]c4ccccc34)C(=O)NC2=O)c2ccccc21,-12%,.,-5%,-30%,-14%
COc1ccc(-n2c(=S)[nH]c3c(oc4ccccc43)c2=O)cc1,-4%,-16%,2.8µM*,4.5µM*,-22%
COC(=O)c1ccc(C(NC(=O)OCc2ccccc2)/C(=C/[C@@H](C)C(=O)NC2CCCCC2)c2cccnc2)cc1 (stereo not given in full),-2%,.,?,1%,1%
O=C(Nc1cccc(NC(=O)c2cccc([N+](=O)[O-])c2)n1)c1cccc([N+](=O)[O-])c1,.,2%,?,-19%,-7%
CCn1c(SCC(=O)Nc2sc3c(c2C#N)CCC(C(C)(C)C)C3)nnc1-c1ccco1 (stereo not given),40µM*,-24%,-1%,-17%,?
CCCCNC(=O)c1sc(=S)n(-c2ccccc2OC)c1N,8.9µM*,27µM*,2%,-3%,45µM*
Cc1ccnc(SCC(=O)N2CCc3ccccc3C2)n1,18µM*,-18%,7%,4%,-10%
CCN(CC)C(CNC(=O)CSc1nnnn1-c1c(C)cccc1C)c1ccco1 (stereo not given),.,-1%,.,.,.
CCCCC[C@H](O)/C=C/C1=C(C/C=C\CCCC(=O)O)C(=O)CC1,-9%,.,-4%,-14%,11%
COc1cc(/C=N/n2c(-c3ccccc3)n[nH]c2=S)cc(OC)c1O,.,-5%,-43%,-13%,?
CN(C)c1ccc(/C=N/NC(=O)c2ccc3c(c2)OCO3)cc1,.,-3%,?,3%,12%
CCCn1c(C)cc(-c2csc(N)n2)c1C,11µM*,-19%,-14%,11%,56µM*
O=C(N/N=C/c1cn[nH]c1-c1ccc(Cl)cc1)c1ccc([N+](=O)[O-])cc1,?,0%,10µM*,?,22%
O=C(Nc1nnc(C2CC2)o1)c1ccc(S(=O)(=O)N2CCCCC2)cc1,.,-3%,0.89µM*,0.56µM*,18%
O=C(Nc1ccccn1)c1ccc2c(c1)S(=O)(=O)c1ccccc1C2=O,16µM*,1%,15%[10 µM],3%,5%
O=C(CC1S/C(=N/N=C2CCCCCC2)NC1=O)Nc1ccccc1F (stereo not given),.,0%,.,.,10%
CCNc1ncc2nc(-c3cccc(C#N)c3)c(=O)n(C)c2n1,?,.,10%,5%,-20%
CC(Sc1ccc2c(c1)OCCO2)C(=O)Nc1ccc2c(c1)OCO2 (stereo not given),10µM*,-15%,-2%,-2%,8%
O=C(Nc1nc(-c2ccccc2)cs1)c1ccccc1NS(=O)(=O)c1ccc(F)cc1,?,27µM*,?,5.6µM*,-3%
CN(C)c1ccc(-c2ccnc3c2CC(C)(C(=O)Nc2ccc(Cl)c(C(F)(F)F)c2)O3)cc1 (stereo not given),.,-24%,.,.,.
N/C(Cc1ccc(Cl)cc1)=N\OC(=O)c1ccc2ccccc2c1,17%,3%,-26%,20µM*,5%
Cc1cccc(N=C2NC(=O)/C(=C/C=C/c3ccco3)S2)c1C,2.8µM*,15µM*,-5%,-13%,40µM*
Cc1cccc(CN(C)C[C@H]2OCc3cnnn3CCCC(=O)N([C@@H](C)CO)C[C@@H]2C)c1,.,-9%,.,.,.
CC(NC(=S)NC(=O)c1ccccc1Br)c1ccccc1 (stereo not given),.,?,6.3µM*,7.1µM*,?
Cc1sc2nc(SCC(=O)NCc3ccco3)[nH]c(=O)c2c1C,-6%,2%,3%,-11%,-8%
SMILES,ALDH1A1 inh,PLK1 PBD inh,RORg inh,Gal4-VP16 FLuc,Sfp inh
O=C1c2ccccc2C(Nc2ccc(S(=O)(=O)N3CCOCC3)cc2)N1Cc1ccco1 (stereo not given),-11%,-19%,18%,-5%,-5%
Cc1cc(NC(=O)CSc2nc3c([nH]c4ccccc43)c(=O)n2-c2cccc(C(F)(F)F)c2)no1,2%,-8%,3%,-3%,5%
CC(/C=C1\SC(=S)N(CCC(=O)Nc2ccc(O)cc2)C1=O)=C\c1ccccc1,.,-1%,14µM*,14µM*,5%
CC(=O)c1c(C)nn(CCC(=O)O)c1C,5%,15µM*,0%,-6%,6%
CCc1cccc2nc3c(c([Si](CC)(CC)CC)c12)Cn1c-3cccc1=O,?,.,-22%,?,79µM*
COc1ccc(-c2onc3ccc(Br)cc23)cc1,-7%,?,13%,21%,71µM*
C/C(=N\NC(=O)c1ccc([N+](=O)[O-])c(C)c1)c1ccccc1Cl,1%,-6%,7.9µM*,?,6%
O=C(O)c1cccc(S(=O)(=O)Nc2ccc3c(c2)CCC3)c1,.,0%,?,10µM*,2%
N#Cc1ccc(CN2CC3(CCN(C(=O)c4cccc(F)c4)CC3)C2)cc1,?,.,-5%,9%,13%
Cc1ccc2[nH]c(=O)c(CN(CC3COCCO3)C(=O)Nc3ccccc3F)cc2c1 (stereo not given),?,-14%,-5%,3%,19%
CC1CCN(c2ccccc2NC(=S)NC(=O)c2ccco2)CC1,.,-7%,.,.,.
Cc1cc(Nc2ncc(Cl)cc2Cl)n[nH]1,-4%,1%,11µM*,-13%,14%
CC1(C(=O)Nc2ccc(Cl)c(Cl)c2)CCN1C(=O)Cc1ccc(-c2ccccc2)cc1 (stereo not given),.,6%,.,.,.
Nc1cc(Cl)c([N+](=O)[O-])cc1O,?,.,40%,?,.
CC(=O)OC1CCC2(C)C(=CCC3C2CCC2(C)C3C[C@@H]3O[C@]32C(C)=O)C1 (stereo not given in full),0%,.,16%,-1%,0%
Cc1cc(C)c(S(C)(=O)=O)c(NN)n1,?,-6%,2µM*,-22%,?
CCN1CCN(C(=O)NC(C(=O)NC2C(=O)N3C2SC(C)(C)C3C(=O)O)c2ccccc2)C(=O)C1=O (stereo not given),1%,.,7%,1%,1%
Cc1nnc(NC(=O)c2ccc(S(=O)(=O)N3CC(C)CC(C)C3)cc2)o1 (stereo not given),.,-11%,1.4µM*,1.4µM*,16%
CN(C)CCN(C(=O)c1ccc(N2C(=O)CCC2=O)cc1)c1nc2cc3c(cc2s1)OCCO3,28µM*,.,-11%,-13%,-13%
CSc1oc(-c2ccco2)nc1S(=O)(=O)c1ccc(F)cc1,?,-11%,-13%,-6%,79µM*
CC(C)(Oc1ccc(Cl)cc1)C(=O)NCc1ccco1,13µM*,-21%,0%,?,-7%
S=C(c1ccc(Cl)cc1)N1CCN(Cc2ccccc2)CC1,-18%,-16%,2%,4%[10 µM],-18%
COc1ccc(NC(=O)c2nc[nH]c2C(=O)N(C)Cc2ccccc2)cc1,.,1%,7.1µM*,?,-4%
